Several values for one entry are separate records, joined by “and”; a condition that tells them apart may be missing. Identical values can stand only once. About 2,000 (36%) of roughly 5,500 compounds were called active. Roughly 18% stayed inconclusive and do not appear here. Rule as the data show it: active = normalized growth mostly below about 0.91 (no sharp cut-off); inconclusive = no clear call, values can overlap the other calls; inactive = mostly above about 0.92. Some of the results follow.
Experiment: chemical genetic growth profiling, strain panel (AID 1159580);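 also: tested at 20 µM; growth read once vehicle control cultures reached saturation at 30 °C; 1 = growth at the plate median or of vehicle wells; lower values mean less growth of the strain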
Conditions: S. cerevisiae deletion strains, growth OD

Measured: normalized growth

CC1=CC(=O)CC(C)(C)C1(O)/C=C/C(C)=C\C(=O)O (stereo not given)
inactive: locus YAL013W, strain DEP1, active compounds read low 0.986 | locus YAL021C, strain ccr4, active compounds read low 0.996 | locus YAL026C, strain drs2, active compounds read low 1.03 | locus YAL030W, strain snc1, active compounds read low 1.02 | locus YBL061C, strain skt5, active compounds read low 1.02 | locus YBR009C, strain hhf1, active compounds read low 1.01 | locus YBR021W, strain FUR4, active compounds read low 1.02 | locus YBR023C, strain chs3, active compounds read low 1.03 | locus YBR171W, strain sec66, active compounds read low 1.02 | locus YBR229C, strain ROT2, active compounds read low 0.948 | locus YBR231C, strain swc5, active compounds read low 1.03 | locus YBR279W, strain paf1, active compounds read low 1.01 | locus YCL011C, strain gbp2, active compounds read low 1.02 | locus YCL016C, strain dcc1, active compounds read low 1.01 | locus YCL029C, strain bik1, active compounds read low 0.973 | locus YCL069W, strain vba3, active compounds read low 1.01 | locus YCR088W, strain abp1, active compounds read low 1.03 | locus YDL005C, strain med2, active compounds read low 1.03 | locus YDL035C, strain GPR1, active compounds read low 0.981 | locus YDL040C, strain nat1, active compounds read low 1.02 | locus YDL074C, strain BRE1, active compounds read low 0.985 | locus YDL101C, strain DUN1, active compounds read low 0.987 | locus YDL134C, strain PPH21, active compounds read low 0.984 | locus YDL185W, strain tfp1, active compounds read low 0.953 | locus YDL192W, strain arf1, active compounds read low 0.983 | locus YDR001C, strain nth1, active compounds read low 1.03 | locus YDR069C, strain doa4, active compounds read low 1.04 | locus YDR101C, strain arx1, active compounds read low 1.01 | locus YDR137W, strain rgp1, active compounds read low 1.01 | locus YDR150W, strain NUM1, active compounds read low 0.979 | locus YDR159W, strain sac3, active compounds read low 1.03 | locus YDR162C, strain NBP2, active compounds read low 0.979 | locus YDR195W, strain ref2 1.03 | locus YDR297W, strain sur2, active compounds read low 1.03 | locus YDR318W, strain mcm21, active compounds read low 0.979 | locus YDR334W, strain swr1, active compounds read low 1.02 | locus YDR335W, strain msn5, active compounds read low 1.03 | locus YDR388W, active compounds read low 0.985 | locus YDR392W, strain spt3, active compounds read low 1.01 | locus YDR502C, strain sam2, active compounds read low 0.993 | locus YEL003W, strain gim4, active compounds read low 1.02 | locus YEL037C, strain rad23, active compounds read low 1.02 | locus YEL061C, strain CIN8 (second series), active compounds read low 1.03 | locus YEL061C, strain CIN8, active compounds read low 0.986 | locus YER015W, strain faa2, active compounds read low 1.02 | locus YER016W, strain bim1, active compounds read low 1.01 | locus YER110C, active compounds read low 0.96 | locus YER111C, strain swi4, active compounds read low 1.02 | locus YER155C, strain BEM2 (second series), active compounds read low 1.05 | locus YER155C, strain BEM2, active compounds read low 0.995 | locus YER167W, strain BCK2, active compounds read low 0.988 | locus YFR010W, strain ubp6, active compounds read low 1.04 | locus YGL078C, strain dbp3, active compounds read low 0.987 | locus YGL086W, strain mad1, active compounds read low 1 | locus YGL167C, strain pmr1, active compounds read low 1.01 | locus YGL173C, strain kem1, active compounds read low 1.01 | locus YGL227W, strain vid30, active compounds read low 1.03 | locus YGL240W, strain doc1, active compounds read low 1.03 | locus YGL248W, strain PDE1, active compounds read low 0.977 | locus YGL253W, strain hxk2, active compounds read low 1.03 | locus YGR078C, strain PAC10, active compounds read low 0.983 | locus YGR135W, strain pre9, active compounds read low 0.976 | locus YGR252W, strain gcn5, active compounds read low 0.976 | locus YHR013C, strain ard1, active compounds read low 1.03 | locus YHR027C, strain rpn1, active compounds read low 1.02 | locus YHR030C, strain SLT2, active compounds read low 0.988 and 1.01 | locus YHR079C, strain IRE1 (second series), active compounds read low 0.974 | locus YHR079C, strain IRE1, active compounds read low 0.974 | locus YHR094C, strain hxt1, active compounds read low 0.966 | locus YHR129C, strain ARP1, active compounds read low 0.989 | locus YHR142W, strain chs7, active compounds read low 1.02 | locus YHR200W, strain rpn10, active compounds read low 0.984 | locus YIL066C, strain RNR3, active compounds read low 0.976 | locus YIL073C, strain SPO22, active compounds read low 0.896 | locus YIL125W, strain kgd1, active compounds read low 0.982 | locus YIR030C, strain dcg1, active compounds read low 0.983 | locus YJL092W, strain hpr5, active compounds read low 1.02 | locus YJL095W, strain BCK1 (second series), active compounds read low 1.02 | locus YJL095W, strain BCK1, active compounds read low 0.989 and 1.04 | locus YJL115W, strain asf1, active compounds read low 1.03 | locus YJL129C, strain trk1, active compounds read low 1.08 | locus YJL134W, strain LCB3, active compounds read low 0.973 | locus YJL154C, strain vps35, active compounds read low 1.02 | locus YJL164C, strain tpk1, active compounds read low 1.01 | locus YJL166W, strain qcr8, active compounds read low 1.04 | locus YJL168C, strain set2, active compounds read low 0.982 | locus YJL187C, strain SWE1 (second series), active compounds read low 0.972 | locus YJR043C, strain POL32, active compounds read low 0.978 | locus YJR066W, strain TOR1, active compounds read low 0.929 | locus YJR075W, strain HOC1, active compounds read low 0.985 | locus YKL009W, strain mrt4, active compounds read low 0.966 | locus YKL068W, active compounds read low 0.973 | locus YKL085W, strain MDH1 (second series), active compounds read low 0.983 | locus YKL085W, strain MDH1, active compounds read low 0.983 | locus YKL160W, strain elf1, active compounds read low 1.03 | locus YKR001C, strain vps1, active compounds read low 0.975 | locus YKR026C, strain gcn3, active compounds read low 1.03 | locus YKR091W, strain srl3, active compounds read low 1.02 | locus YLL001W, strain dnm1, active compounds read low 1.03 | locus YLL026W, active compounds read low 1.02 | locus YLL041C, strain sdh2, active compounds read low 1.02 | locus YLR027C, strain aat2, active compounds read low 1.03 | locus YLR039C, strain RIC1, active compounds read low 0.959 | locus YLR058C, strain SHM2, active compounds read low 0.973 | locus YLR102C, strain apc9, active compounds read low 0.974 | locus YLR113W, strain HOG1, active compounds read low 1.07 | locus YLR221C, strain rsa3, active compounds read low 1.01 | locus YLR258W, strain gsy2, active compounds read low 1.02 | locus YLR262C, strain YPT6 (second series), active compounds read low 1.04 | locus YLR262C, strain YPT6, active compounds read low 0.941 | locus YLR268W, strain sec22, active compounds read low 0.993 | locus YLR320W, strain mms22, active compounds read low 1.02 | locus YLR330W, strain CHS5, active compounds read low 0.992 | locus YLR342W, strain FKS1 (second series), active compounds read low 0.984 | locus YLR342W, strain FKS1, active compounds read low 1.03 | locus YLR357W, strain rsc2, active compounds read low 1.02 | locus YLR370C, strain arc18, active compounds read low 1.03 | locus YLR371W, strain rom2, active compounds read low 0.952 | locus YLR384C, strain iki3, active compounds read low 1.02 | locus YLR418C, strain cdc73, active compounds read low 0.93 | locus YML016C, strain PPZ1, active compounds read low 0.994 | locus YML032C, strain rad52, active compounds read low 0.97 | locus YML120C, strain ndi1, active compounds read low 1.02 | locus YML124C, strain tub3, active compounds read low 0.976 | locus YMR058W, strain fet3, active compounds read low 1.02 | locus YMR078C, strain ctf18, active compounds read low 0.963 | locus YMR125W, strain sto1, active compounds read low 1.06 | locus YMR129W, active compounds read low 1.03 | locus YMR205C, strain PFK2, active compounds read low 1.02 | locus YMR223W, strain ubp8, active compounds read low 0.941 | locus YMR231W, strain pep5, active compounds read low 1.01 | locus YMR307W, strain GAS1, active compounds read low 1 | locus YNL067W, strain RPL9B, active compounds read low 0.985 | locus YNL071W, strain lat1, active compounds read low 1.03 | locus YNL153C, strain GIM3, active compounds read low 0.987 | locus YNL183C, strain NPR1, active compounds read low 0.99 | locus YNL209W, strain ssb2, active compounds read low 1.02 | locus YNL233W, strain BNI4, active compounds read low 0.997 | locus YNL248C, strain rpa49, active compounds read low 1.02 | locus YNL250W, strain rad50, active compounds read low 0.964 | locus YNL271C, strain bni1, active compounds read low 0.978 | locus YNL298W, strain CLA4, active compounds read low 0.983 | locus YNL307C, strain MCK1, active compounds read low 0.973 | locus YNL322C, strain KRE1 (second series), active compounds read low 1.02 | locus YNL322C, strain KRE1, active compounds read low 0.987 | locus YNR049C, strain mso1, active compounds read low 1.02 | locus YNR052C, strain pop2, active compounds read low 0.989 | locus YOL012C, strain htz1 0.831 | locus YOL147C, strain pex11, active compounds read low 0.971 | locus YOR001W, strain rrp6, active compounds read low 1.01 | locus YOR061W, strain CKA2, active compounds read low 0.951 | locus YOR069W, strain VPS5, active compounds read low 0.992 | locus YOR070C, strain gyp1, active compounds read low 1.01 | locus YOR080W, strain dia2, active compounds read low 1.02 | locus YOR083W, strain WHI5, active compounds read low 1.02 | locus YOR106W, strain vam3, active compounds read low 1.04 | locus YOR136W, strain idh2, active compounds read low 0.977 | locus YOR144C, strain elg1, active compounds read low 0.97 | locus YOR184W, strain ser1, active compounds read low 0.98 | locus YOR231W, strain MKK1, active compounds read low 0.998 | locus YOR265W, strain rbl2, active compounds read low 1.03 | locus YOR270C, strain vph1, active compounds read low 1.08 | locus YOR290C, strain snf2, active compounds read low 1.02 | locus YOR316C, strain cot1, active compounds read low 0.971 | locus YPL051W, strain arl3, active compounds read low 1.03 | locus YPL055C, strain LGE1, active compounds read low 0.979 | locus YPL078C, strain atp4, active compounds read low 1.03 | locus YPL106C, strain sse1, active compounds read low 1.02 | locus YPL240C, strain hsp82, active compounds read low 1.04 | locus YPL256C, strain CLN2, active compounds read low 1.01 | locus YPR119W, strain clb2, active compounds read low 0.968 | locus YPR141C, strain kar3, active compounds read low 0.954 | locus YPR163C, strain tif3, active compounds read low 0.967 | locus YPR167C, strain met16, active compounds read low 0.958 | strain wtn01, active compounds read low 1.03

From PubChem BioAssay AID1159580 (chemical genetic matrix, 2015)
